Activity calls are given as the source filed them.
How the values were obtained:
[1] = small molecules captured by biotinylated probe aFSTL3 – biochemical, small-molecule microarray, fluorescence 635/667, stem cell growth factor project, primary screen (AID 1064); conditions: higher = more signal;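 note: measures binding of the biotinylated anti-FSTL3 antibody to printed compounds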
[2] = binders from COS7 lysate, DM2A8 probe, primary screen, torsin A project, cell lysate, small-molecule microarray, fluorescence 635/667 (AID 1065); conditions: higher = more signal, COS7 lysate expressing mutant human TOR1A
[3] = small molecules captured by biotinylated probe aFGF2 – biochemical, small-molecule microarray, fluorescence 635/667, stem cell growth factor project, primary screen (AID 1067); conditions: higher = more signal;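 note: measures binding of biotinylated aFGF2 protein to printed compounds on slides; z-score merges feature fluorescence and signal-to-noise across triplicate slides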
[4] = small molecules captured by biotinylated probe aFGF10 – biochemical, small-molecule microarray, fluorescence 635/667, stem cell growth factor project, primary screen (AID 1071); conditions: higher = more signal;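 note: score merges 667 nm spot intensity and signal to noise from triplicate slides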
[5] = target: Neurogenic locus notch homolog protein 2 (Homo sapiens) (UniProt Q04721); assay: small molecules binding Notch2 protein – biochemical, small-molecule microarray, 635 nm fluorescence, stem cell growth factors, primary screen (AID 1073); conditions: higher = more signal
[6] = target: Pro-neuregulin-1, membrane-bound isoform (Homo sapiens) (UniProt Q02297); assay: small molecules binding neuregulin-1 protein – biochemical, small-molecule microarray, fluorescence 635/667, psychiatric disease protein project, primary screen (AID 1075); conditions: NRG1 binding, 635 nm fluorescence, higher = more signal;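 note: score combines 667 nm spot fluorescence with signal to noise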
[7] = system: Neuregulin-1 EGF-like domain; assay: small molecules binding NRG1 EGF domain – biochemical, small-molecule microarray, 635 nm fluorescence, primary screen (AID 1081); conditions: higher = more signal;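 note: binding of the protein to compounds printed on small-molecule microarray slides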
[8] = FRG1 expression reporter modulators in myotubes – cell-based, C2C12 myotubes, firefly/Renilla luciferase, luminescence, FRG1 inhibition for FSHD, primary screen (AID 1084); conditions: FRG1 promoter luciferase, higher = more signal, called active from +8 up or from −8 down
[9] = small molecules captured by biotinylated probe aFST – biochemical, small-molecule microarray, fluorescence 635/667, stem cell growth factor project, primary screen (AID 1086); conditions: higher = more signal;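 note: score merges 667 nm fluorescence with signal-to-noise of each printed compound spot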
[10] = binders of probe aHhip on microarray, primary screen, stem cell growth factor project, biochemical, small-molecule microarray, fluorescence 635/667 (AID 1087); conditions: higher = more signal;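 note: score merges spot fluorescence at 667nm with spot signal to noise ratio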

Sequence of Neurogenic locus notch homolog protein 2 (Homo sapiens) (Q04721 whole entry, looked up, canonical isoform): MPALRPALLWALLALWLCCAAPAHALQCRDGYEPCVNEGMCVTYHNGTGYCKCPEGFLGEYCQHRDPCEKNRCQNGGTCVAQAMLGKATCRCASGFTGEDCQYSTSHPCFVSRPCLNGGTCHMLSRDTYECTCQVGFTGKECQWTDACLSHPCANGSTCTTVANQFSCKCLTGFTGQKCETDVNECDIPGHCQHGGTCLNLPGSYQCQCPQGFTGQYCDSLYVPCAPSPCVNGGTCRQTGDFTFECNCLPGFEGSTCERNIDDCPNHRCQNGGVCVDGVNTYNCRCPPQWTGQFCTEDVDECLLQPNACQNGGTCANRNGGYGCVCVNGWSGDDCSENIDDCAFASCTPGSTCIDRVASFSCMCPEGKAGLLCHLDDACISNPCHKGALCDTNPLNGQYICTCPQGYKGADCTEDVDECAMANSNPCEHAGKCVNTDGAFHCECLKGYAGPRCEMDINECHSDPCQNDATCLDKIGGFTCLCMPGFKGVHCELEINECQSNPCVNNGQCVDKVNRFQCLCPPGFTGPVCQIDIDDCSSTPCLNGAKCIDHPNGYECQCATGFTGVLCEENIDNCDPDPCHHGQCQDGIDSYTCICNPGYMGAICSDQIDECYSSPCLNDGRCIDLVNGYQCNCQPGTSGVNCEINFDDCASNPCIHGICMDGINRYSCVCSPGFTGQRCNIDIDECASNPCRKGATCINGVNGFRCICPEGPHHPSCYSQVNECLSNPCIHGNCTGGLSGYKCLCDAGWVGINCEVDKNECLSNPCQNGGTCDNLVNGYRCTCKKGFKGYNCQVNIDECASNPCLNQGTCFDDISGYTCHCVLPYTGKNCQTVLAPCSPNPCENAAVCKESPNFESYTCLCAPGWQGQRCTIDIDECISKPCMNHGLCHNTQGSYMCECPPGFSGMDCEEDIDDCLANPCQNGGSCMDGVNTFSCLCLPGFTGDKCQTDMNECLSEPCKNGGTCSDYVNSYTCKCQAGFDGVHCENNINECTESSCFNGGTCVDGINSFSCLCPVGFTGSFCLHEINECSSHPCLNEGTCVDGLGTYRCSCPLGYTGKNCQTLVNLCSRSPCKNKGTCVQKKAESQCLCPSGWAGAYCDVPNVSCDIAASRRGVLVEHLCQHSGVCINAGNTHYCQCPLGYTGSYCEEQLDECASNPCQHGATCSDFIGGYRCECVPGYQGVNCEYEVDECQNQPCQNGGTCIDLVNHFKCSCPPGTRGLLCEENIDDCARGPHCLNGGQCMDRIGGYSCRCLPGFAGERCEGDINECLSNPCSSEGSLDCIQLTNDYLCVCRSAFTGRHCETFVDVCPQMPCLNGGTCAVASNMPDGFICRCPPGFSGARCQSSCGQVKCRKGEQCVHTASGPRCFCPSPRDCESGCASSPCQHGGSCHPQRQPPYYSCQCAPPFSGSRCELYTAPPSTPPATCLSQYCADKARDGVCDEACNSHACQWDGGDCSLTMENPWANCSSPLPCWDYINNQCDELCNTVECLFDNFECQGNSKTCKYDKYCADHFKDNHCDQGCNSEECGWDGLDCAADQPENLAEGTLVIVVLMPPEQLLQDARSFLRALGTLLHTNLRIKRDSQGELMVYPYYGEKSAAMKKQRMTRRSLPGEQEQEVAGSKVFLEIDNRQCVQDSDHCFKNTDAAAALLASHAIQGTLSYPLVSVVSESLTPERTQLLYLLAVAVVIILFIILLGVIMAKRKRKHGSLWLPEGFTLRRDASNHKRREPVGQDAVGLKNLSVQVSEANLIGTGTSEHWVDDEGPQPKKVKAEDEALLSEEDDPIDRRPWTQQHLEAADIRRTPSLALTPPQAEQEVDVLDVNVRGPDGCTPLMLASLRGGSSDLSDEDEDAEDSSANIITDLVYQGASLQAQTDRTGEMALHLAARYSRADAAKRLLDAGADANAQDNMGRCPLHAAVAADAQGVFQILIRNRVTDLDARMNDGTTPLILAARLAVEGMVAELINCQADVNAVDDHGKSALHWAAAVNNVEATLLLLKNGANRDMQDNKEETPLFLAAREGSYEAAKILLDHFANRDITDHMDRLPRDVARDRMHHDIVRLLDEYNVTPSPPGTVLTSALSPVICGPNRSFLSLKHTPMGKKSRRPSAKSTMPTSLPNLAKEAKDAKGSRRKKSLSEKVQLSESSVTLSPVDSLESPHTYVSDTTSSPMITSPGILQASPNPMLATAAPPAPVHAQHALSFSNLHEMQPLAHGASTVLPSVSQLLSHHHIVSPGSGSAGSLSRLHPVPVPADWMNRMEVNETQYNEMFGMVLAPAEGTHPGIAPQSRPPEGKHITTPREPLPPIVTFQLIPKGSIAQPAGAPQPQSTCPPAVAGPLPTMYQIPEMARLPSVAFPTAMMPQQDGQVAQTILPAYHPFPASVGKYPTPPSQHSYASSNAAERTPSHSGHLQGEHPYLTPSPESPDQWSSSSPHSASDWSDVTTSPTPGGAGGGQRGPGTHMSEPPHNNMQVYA
Sequence of Pro-neuregulin-1, membrane-bound isoform (Homo sapiens) (Q02297 whole entry, looked up, the tested form may be a part, canonical isoform): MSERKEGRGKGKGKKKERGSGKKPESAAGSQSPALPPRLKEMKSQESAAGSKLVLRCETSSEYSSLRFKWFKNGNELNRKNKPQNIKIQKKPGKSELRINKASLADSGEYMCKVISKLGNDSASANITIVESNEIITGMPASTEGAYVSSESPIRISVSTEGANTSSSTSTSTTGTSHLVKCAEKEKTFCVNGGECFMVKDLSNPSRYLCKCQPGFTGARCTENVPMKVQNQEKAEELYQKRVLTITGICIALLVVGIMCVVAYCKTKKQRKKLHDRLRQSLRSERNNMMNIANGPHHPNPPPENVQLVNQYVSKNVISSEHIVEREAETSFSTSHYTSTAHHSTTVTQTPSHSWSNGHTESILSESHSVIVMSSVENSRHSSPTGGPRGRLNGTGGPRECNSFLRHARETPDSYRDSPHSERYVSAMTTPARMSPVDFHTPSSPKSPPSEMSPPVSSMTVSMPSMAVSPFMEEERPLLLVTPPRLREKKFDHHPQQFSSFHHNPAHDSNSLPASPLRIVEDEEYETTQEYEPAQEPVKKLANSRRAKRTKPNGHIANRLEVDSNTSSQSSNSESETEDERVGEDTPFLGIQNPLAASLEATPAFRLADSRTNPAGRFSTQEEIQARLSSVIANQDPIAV

SMILES	composite z-score [1]	composite z-score [2]	composite z-score [3]	composite z-score [4]	composite z-score [5]	composite z-score [6]	composite z-score [7]	z-score [8]	composite z-score [9]	composite z-score [10]
CO[C@@H]1COC(=O)CC=C[C@@H](C)[C@@H]2C=C[C@H](O)[C@@H](COC(=O)CCC[C@H]1C)O2	-0.29	1.11	-0.146	-0.14	-0.117	-0.582	-0.167	-0.414 (inactive)	0.246	-0.261
COC(=O)[C@@H]1CC[C@H](C)[C@@H](c2ccc(C)cc2)N1C(=O)c1ccc(C=NOC[C@@H](O)COCc2ccco2)cc1	0.852	0.239	-0.226	-0.58	-1.83	-0.96	-1.04	0.495 (inactive)	-0.72	-0.137
COc1cccc([C@H]2Oc3ccc(OC)cc3C(=NO[C@H](C)c3cn([C@@H]4COC[C@H]4O)nn3)[C@@H]2O)c1	-0.183	0.044	-0.0867	-0.246	-0.315	0.0671	-0.168	0.253 (inactive)	-0.324	-0.305
COC(=O)[C@@H]1CC[C@H](C)[C@@H](c2ccc(C)cc2)N1C(=O)c1ccc(C=NOC(C)CN2CCCCc3nc(C)c(C)cc32)cc1 (stereo not given in full)	0.145	-0.859	-0.0959	0.233	-0.199	0.131	0.312	0.204 (inactive)	0.165	0.226
CCCNC(=O)OC[C@H]1O[C@H](CCON=C2[C@H]3CCn4c(=O)n(-c5ccccc5)c(=O)n4[C@H]3[C@H](O)[C@@H]3O[C@H]23)C=C[C@@H]1Oc1ccc(OC)cc1	-0.362	0.447	-0.0885	0.406	0.774	-0.248	0.0894	-0.257 (inactive)	0.214	-0.0994
CCOc1ccc(N2C(=O)/C(=C/C=C/c3ccccc3OC)S(=O)(=O)C2c2cccc([N+](=O)[O-])c2)cc1 (stereo not given)	-0.0317	0.232	-0.0906	0.281	0.344	0.903	-0.142	-1.75 (inactive)	0.323	-0.515
CCOC(=O)NN=C1C[C@@H](O)[C@@H](O)[C@@H]2[C@@H]3C(=O)N(C(C)(C)C)C(=O)[C@@H]3CC[C@@H]12	-0.295	0.721	0.0014	0.177	0.394	-0.904	-1.83	-0.0445 (inactive)	0.577	-0.0994
CCOC(=O)CCN1C(=O)[C@H]2[C@H]3[C@H](O)[C@H](O)CC(=NOC[C@@H](O)COCc4ccco4)[C@H]3CC[C@H]2C1=O	-0.528	-0.0277	-0.0996	0.483	0.722	0.035	0.148	0.122 (inactive)	0.132	0.28
C[C@@H](c1ccccc1)N1C(=O)[C@H]2[C@H]3[C@H](O)[C@H](O)CC(=NOC[C@@H](O)COCc4ccco4)[C@@H]3CC[C@H]2C1=O	0.193	0.068	-0.159	-0.141	-1.02	-0.717	-0.647	-0.0058 (inactive)	0.0275	-0.137
O=C1O[C@@H](c2ccccc2)[C@@H](c2ccccc2)N2[C@@H](c3ccc(OCCO)cc3)[C@]3(C(=O)Nc4ccccc43)[C@@H](C(=O)N3CCN(c4ncccn4)CC3)[C@H]12	0.0612	0.574	-0.0493	0.267	1.25	1.27	1.34	-0.968 (inactive)	0.847	0.106
[N-]=[N+]=NCc1ccccc1[C@@H]1OC(c2ccc(OCCCO)cc2)=N[C@]1(Cc1ccccc1)C(=O)N1CCOCC1	0.351	1.51	0.122	0.875	1.55	1.68	1.25	-1.42 (inactive)	0.804	0.778
CC(C)(C)OC(=O)CC[C@]1(C(N)=O)COC(c2ccc(OCCCO)cc2)=N1	0.645	2.69	0.325	0.6	1.39	1.14	1.03	0.266 (inactive)	1.19	0.462
CC(C)N1CC=CC23O[C@@H]4C=CCCOC(=O)C4[C@H]2C(=O)N(CCCCCCO)[C@@H]3C1=O (stereo not given in full)	0.487	-1.93	-0.141	-0.671	-1.17	1.2	0.896	-0.121 (inactive)	-0.357	-0.236
CC(CCN1CCCCc2nc(C)c(C)cc21)=NOC(C)CN1CCCc2nc(C)c(C)cc21 (stereo not given)	0.0516	0.471	0.196	0.943	1.52	1.35	1.06	1.28 (inactive)	1.24	0.82
COc1ccc(O[C@H]2C=C[C@@H](c3ccccc3)O[C@@H]2COC(=O)CCC(C)=NOCC[C@@H]2C=C[C@H](OC(C)=O)[C@@H](COC(C)=O)O2)cc1	-0.19	0.779	-0.0363	-0.171	-0.086	0.0028	-0.183	1.04 (inactive)	0.406	0.305
O=C1C2C=CC(C(O)c3ccc([N+](=O)[O-])cc3)N(Nc3ccc([N+](=O)[O-])cc3)C2C(=O)N1c1ccccc1 (stereo not given)	0.25	-0.0145	0.154	1.13	1.63	1.55	1.17	-0.164 (inactive)	1.02	0.178
Cc1cc2c(nc1C)CCCN2CC(O)CN1CCN(C)CC1 (stereo not given)	0.499	0.382	0.0138	0.575	0.273	0.462	0.346	-0.323 (inactive)	0.758	0.744
CC(C)CON=C1C[C@@H](O)[C@@H](O)[C@@H]2[C@@H]3C(=O)N(C[C@@H]4CCCO4)C(=O)[C@@H]3CC[C@H]12	-0.549	0.254	-0.116	0.421	0.595	-0.0414	0.59	-0.267 (inactive)	-0.179	-0.406
O=C1[C@H]2[C@H]3[C@H](O)[C@H](O)CC(=NO[C@@H]4O[C@H](CO)[C@@H](O)[C@H](O)[C@H]4O)[C@H]3CC[C@H]2C(=O)N1C1CCCCC1	-0.332	1.49	-0.0659	-0.0948	0.028	-0.197	0.995	-0.225 (inactive)	0.276	0.841
CCOC(=O)[C@H](CC(C)C)NC(=O)CCC1CC(OC(=O)NCCc2ccc(F)cc2)CC2(CCCC(COC(=O)NCc3ccccc3)O2)O1 (stereo not given in full)	-0.969	0.561	0.0131	1.02	0.769	1.13	1.28	2.94 (inactive)	0.223	0.0695
CCOC(=O)[C@H](CC(C)C)NC(=O)CCC1CC(OC(=O)NCc2cccc3ccccc23)CC2(CCCC(COC(=O)NCCc3ccccc3OC)O2)O1 (stereo not given in full)	-0.414	0.301	-0.108	0.433	1.14	0.174	0.882	0.0171 (inactive)	0.402	-0.134
COCCOC(=O)N1C(=O)[C@@]2(c3cc(C#CC4(O)CCCCCC4)ccc31)[C@H](c1ccc(OCCO)cc1)N1[C@H](c3ccccc3)[C@H](c3ccccc3)OC(=O)[C@H]1[C@@H]2C(=O)NC[C@H](O)c1ccccc1	-0.0536	1.11	-0.0444	0.66	0.837	1.55	1.13	-0.294 (inactive)	0.29	-0.0994
C=C(/C(=C/C[C@@H](OC(=O)c1ccncc1)c1ccc(OCCO)cc1)c1cnc2ccccc2c1)C(C)C	-0.342	-0.0128	-0.186	0.128	0.772	0.562	0.694	-2.27 (inactive)	0.201	0.0206
C=CC[C@@H]1C=C[C@H](ON=C[C@@H](OC)[C@H](C)C=CCC(=O)OC)[C@@H](CO)O1	-0.147	0.827	-0.0493	0.223	-0.203	0.161	0.528	0.813 (inactive)	0.0886	-0.0346
c1ccc(C2NCCc3c2[nH]c2ccccc32)cc1 (stereo not given)	0.136	0.548	0.0183	0.0913	-0.443	0.464	0.233	-0.151 (inactive)	-0.16	-0.128
CO[C@@H]1COC(=O)CC=C[C@@H](C)[C@@H]2C=C[C@@H](O)[C@@H](COC(=O)CC=C[C@H]1C)O2	-0.42	1.08	-0.0861	-0.251	-0.716	-0.688	-0.523	-0.969 (inactive)	-0.176	-0.16

— PubChem BioAssay
